Screening results: PubChem, several laboratories
Neddyl block = blocks human cullin neddylation; TR-FRET cullin neddylation, biochemical; inhibition, % at 25 µM; hit rate 0.58% among 360,000; in the data active = inhibition above about 36%
PKA-R1A act = PKA-R1A complex activation. PKA-R1A dissociation, Cy5-IP20 fluorescence polarization; scaled: DMSO 0%, 113 µM cGMP 100%. activation, % at 11.4 µM. hit rate 0.083% among 340,000;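 active = percent activation above the mean of all tested compounds plus 3 SD, cut at about 19% in these data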;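 note: higher means more PKAc released from R1A so a rise in polarization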
PKA-R2B act = activates the human PKA-R2B holoenzyme complex; hit rate 0.079% among 340,000; PKA-R2B holoenzyme dissociation, Cy5-IP20 fluorescence polarization; R2B truncated from residue 108, S112A mutant; 0% DMSO only, 100% 113 µM cGMP; activation, % at 11.4 µM; P22694+P31323;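 active = activation above a cutoff set at the mean over all compounds plus 3 SD, cut at about 18% in these data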;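 note: higher means more holoenzyme dissociation and a rise in polarization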
Rpn11 inh = Rpn11 (human) deubiquitinase inhibition. O00487. human 26S proteasome, Ub4-pepOG fluorescence polarization; 20S core pre-blocked with epoxomicin. calls only at 20 µM. hit rate 0.59% among 360,000;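 active = inhibition at 20 µM, scaled to each plate's controls, above about 33%, limit read from the data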
Target sequence (O00487 whole entry, looked up): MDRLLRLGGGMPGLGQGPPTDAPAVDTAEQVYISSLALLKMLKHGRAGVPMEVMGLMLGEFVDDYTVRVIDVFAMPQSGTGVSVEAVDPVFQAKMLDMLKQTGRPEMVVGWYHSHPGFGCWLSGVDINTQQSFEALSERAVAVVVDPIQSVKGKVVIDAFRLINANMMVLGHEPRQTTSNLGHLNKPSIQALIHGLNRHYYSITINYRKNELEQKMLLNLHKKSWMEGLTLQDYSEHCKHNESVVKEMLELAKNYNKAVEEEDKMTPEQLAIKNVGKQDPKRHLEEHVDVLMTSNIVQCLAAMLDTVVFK
Neddyl inh conf = confirmation of human cullin neddylation inhibitors; shares compounds with Neddyl block; TR-FRET cullin neddylation biochemical assay; calls only at 25 µM; hit rate 13% among 1,800; AID 652217; in the data active = inhibition above about 40%;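 note: neddylation substrate is the cullin 1 ring ligase complex with SKP2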
Numbers without * were called inactive; i = inactive; . = no result given; + = active, no number. Hits are enriched below; roughly 1.3% of the tested compounds scored in any of these assays.

SMILES	Neddyl block	PKA-R1A act	PKA-R2B act	Rpn11 inh	Neddyl inh conf
CCOC(=O)c1sc2nc(C)n(N)c(=O)c2c1C	-1.2	-1.1	0.9	i	.
CCC/C(=C1/c2ccccc2C(=O)N1c1ccccc1)c1ccc2[nH]ccc2c1	44.1*	-10.1	-21.3	i	i
COc1cccc(C2C(C#N)=C(N)Oc3cc(C)n(Cc4ccco4)c(=O)c32)c1 (stereo not drawn)	10.4	-3.6	-3.4	i	.
COc1cccc(Nc2ccc(C(=O)O)cc2N)c1	40.2*	-6.1	10.9	i	.
Cc1[nH]c2ccccc2c1/C=N/NC(=O)c1cc(-c2cccs2)[nH]n1	44.5*	-9.5	-16.1	i	i
CCOC(=O)c1c(C2CC2)csc1NC(=O)COC(=O)CCS(=O)(=O)c1ccc(C)cc1	7.2	0.2	6.3	i	.
CC(=O)Nc1cccc(-c2cc(NC=O)c3ncc(-c4ccc(C(C)=O)cc4)n3c2)c1	41.6*	.	.	i	i
O=C(c1ccc(Cl)cc1)N1CCN(c2ccc(N3CCOCC3)nn2)CC1	.	0.1	-6.7	i	.
CCOC(=O)C1=C(c2ccccc2)NC(SCC(=O)Nc2ccc(C)cc2)=C(C#N)C1c1ccco1 (stereo not drawn)	20.1	-3.1	2.8	i	.
COc1ccccc1C(=O)NC(=O)CSc1nnc2ccccn12	43.6*	-7.3	-0.9	i	i
O=C(NNC(=O)C1CCCC1)c1cc([N+](=O)[O-])cc([N+](=O)[O-])c1	-61.5	8.0	0.2	i	.
O=C(O)c1cccc(OS(=O)(=O)c2cc(Br)ccc2Br)c1	-16.8	0.6	4.9	i	.
Cc1cc(=O)oc2cc(NC(=O)Cc3ccccc3)ccc12	37.9	-12.3	5.2	i	.
O=P(O)(O)c1cc(-c2ccccc2)oc1-c1ccccc1	46.0*	-10.8	-4.2	i	.
C[C@@H]1CCCCO[C@H](CN(C)S(=O)(=O)c2ccccc2)[C@@H](C)CN([C@H](C)CO)C(=O)c2cc(NC(=O)Cc3ccccc3)ccc2O1	-6.3	-3.1	-10.6	i	.
Cc1ccc(Nc2nc(C)nc3c2oc2ccccc23)cc1	37.0*	-3.2	-4.0	i	.
Cc1cc(=O)oc2cc(OCC(=O)NC3(C#N)CCCCC3)ccc12	.	0.0	-4.2	i	.
Cc1cc(NS(=O)(=O)c2ccc(Nc3nc(-c4ccc(C)c(C)c4)cs3)cc2)no1	-4.4	-1.4	-6.0	i	.
CS(=O)(=O)Nc1ccc(C2=NN(C(=O)c3ccco3)C(c3ccccc3F)C2)cc1 (stereo not drawn)	47.9*	-4.6	-10.3	i	i
COc1ccc(C2C3=C(Nc4ncnn42)c2ccccc2CCC3)cc1 (stereo not drawn)	43.6*	-4.7	-9.5	i	i
COC(=O)C1=CN(c2cc(C)cc(C)c2)C=C(C(=O)OC)C1c1ccc(OC)c(O)c1	46.7*	-14.8	-7.5	i	+
O=C(NCC(c1ccco1)N1CCCCC1)c1ccc(COc2ccccc2)cc1 (stereo not drawn)	15.2	-5.1	-8.3	i	.
CSc1nc2n(n1)C(c1cccs1)C1=C(CCCC1=O)N2 (stereo not drawn)	42.1*	1.5	-2.8	i	i
Cc1ccc(C(=O)NCC(c2ccc(F)cc2)N2CCOCC2)cc1 (stereo not drawn)	2.6	-12.7	-7.2	i	.
Cc1nc2cc(F)ccc2n1C1CCN(C(=O)c2c(F)cccc2F)CC1	44.6*	0.3	7.6	i	i
SMILES	Neddyl block	PKA-R1A act	PKA-R2B act	Rpn11 inh	Neddyl inh conf
CC1(C)Oc2cc3oc(-c4cc(O)cc(O)c4)cc3cc2CC1O (stereo not drawn)	42.1*	-10.4	1.0	i	i
Cc1ccccc1CSc1nc2n(n1)C(c1cccs1)C1=C(CCCC1=O)N2 (stereo not drawn)	38.7*	-5.0	6.0	i	.
COc1ccc(CNS(=O)(=O)c2cc3c4c(c2)C(C)C(=O)N4CCC3)cc1 (stereo not drawn)	3.0	0.1	4.0	i	.
Cc1cc(C)c2c(N)c(C(=O)c3ccccc3)sc2n1	45.0*	.	.	i	+
O=C(CSc1nc2ccccc2c(=O)[nH]1)N1CCN(S(=O)(=O)c2ccccc2)CC1	-108.1	-4.6	-15.7	i	.
CN1CCC(N(C)C(=O)c2cc(=O)c3ccccc3o2)CC1	-10.2	3.3	3.0	i	.
Nc1nccnc1C(=O)OCC(=O)NCCc1ccc(S(N)(=O)=O)cc1	62.6*	-6.7	-2.8	i	.
CCC(C)(O)c1[nH]c2ccc(C(=O)OC)cc2c1C (stereo not drawn)	-1.8	-0.9	-10.2	i	.
Cc1cc(=O)oc2cc(NC(=O)C(C)Oc3ccc(F)cc3)ccc12 (stereo not drawn)	38.7*	4.9	7.8	i	.
Cc1cc(=O)oc2cc(OS(C)(=O)=O)ccc12	9.5	-11.9	-8.3	i	.
